Assay outcomes (PubChem)
AmpC detergent = qHTS Inhibitors of AmpC Beta-Lactamase (assay with detergent); AmpC hydrolysis of nitrocefin, absorbance 480 nm, 0.01% Triton; actives 0.041% (n = 370,000); Potency, µM (highest dose often 114 µM), without a hit: at the highest dose activity change, negative = inhibition, hits mostly inhibitors;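 further: 0% = no-compound wells and -100% = no-enzyme wells; nearly all actives have a fitted effect of over 25% in size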
Target sequence (P00811 whole entry, looked up): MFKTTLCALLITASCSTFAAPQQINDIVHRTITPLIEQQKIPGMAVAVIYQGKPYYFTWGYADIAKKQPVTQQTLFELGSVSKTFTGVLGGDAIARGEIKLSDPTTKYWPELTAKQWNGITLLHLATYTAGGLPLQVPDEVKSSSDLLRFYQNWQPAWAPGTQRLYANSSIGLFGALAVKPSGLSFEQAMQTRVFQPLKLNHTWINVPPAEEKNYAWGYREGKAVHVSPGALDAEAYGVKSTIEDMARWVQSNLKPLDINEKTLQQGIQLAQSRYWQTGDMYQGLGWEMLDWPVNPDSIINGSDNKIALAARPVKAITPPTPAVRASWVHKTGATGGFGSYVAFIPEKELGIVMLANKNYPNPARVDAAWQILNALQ
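20 mM phosphate pH 7.0 + 0.01% (detergent screen) or 0.0001% Triton X-100; 5.3 nM AmpC reagent; cpd preinc 15 min RT; nitrocefin (800 uM stock) to start; A480 q20 s × 4 min; Activity was normalised to no-enzyme and no-compound control wells.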
FBPA Giardia inh = qHTS Assay for Inhibitors of Fructose-1,6-bisphosphate Aldolase from Giardia Lamblia; purified Giardia FBPA; Potency, µM (highest dose often 59.6 µM), inactives show top-dose activity, negative = inhibition, usual class: inhibitors; actives 0.71% (n = 290,000); further: nearly all actives have a fitted effect of over 55% in size
Target sequence (A8B2U2 whole entry, looked up): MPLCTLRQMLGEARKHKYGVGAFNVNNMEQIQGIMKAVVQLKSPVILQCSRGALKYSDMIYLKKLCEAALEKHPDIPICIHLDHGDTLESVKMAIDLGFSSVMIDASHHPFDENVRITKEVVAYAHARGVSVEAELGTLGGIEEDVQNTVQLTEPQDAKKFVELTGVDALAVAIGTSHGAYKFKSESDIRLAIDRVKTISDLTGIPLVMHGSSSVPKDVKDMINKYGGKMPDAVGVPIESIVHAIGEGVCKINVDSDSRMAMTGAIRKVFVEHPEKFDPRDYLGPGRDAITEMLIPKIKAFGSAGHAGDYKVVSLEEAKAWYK
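Giardia FBPA (40 nM reagent) was preincubated 10 min at RT with compound (up to 57.5 uM final), then substrate plus GAPDH/TPI/NAD/arsenate coupling system with diaphorase/resazurin was added; resorufin fluorescence (525/598 nm) was read after 20 min.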
AmpC no deterg = qHTS Inhibitors of AmpC Beta-Lactamase (assay without detergent). AmpC nitrocefin hydrolysis, absorbance 480 nm, 0.0001% Triton. Potency, µM (highest dose often 57.1 µM), without a hit: at the top dose activity change, negative = inhibition, actives largely listed as inhibitors. actives 0.52% (n = 330,000);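 further: plate controls were no compound for no effect and no enzyme for full effect; nearly all actives have a fitted effect of over 20% in size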
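20 mM phosphate pH 7.0 + 0.01% (detergent screen) or 0.0001% Triton X-100; 5.3 nM AmpC reagent; cpd preinc 15 min RT; nitrocefin (800 uM stock) to start; A480 q20 s × 4 min; Activity was normalised to no-enzyme and no-compound control wells.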
Sm TGR block = qHTS Assay for the Inhibitors of Schistosoma Mansoni Peroxiredoxins; actives 3% (n = 360,000); Schistosoma mansoni thioredoxin glutathione reductase (TGR), Q962Y6; purified TGR, DTNB reduction, TNB absorbance 405 nm; Potency, µM (highest dose often 114 µM), for inactives: at the highest dose activity change, negative = inhibition, actives largely listed as inhibitors; further: nearly all actives have a fitted effect of over 60% in size
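Kinetic colorimetric format: TGR-catalysed, NADPH-driven DTNB reduction monitored via TNB absorbance. Enzyme dispensed at 20 nM; compound exposure 15 min at room temperature before reaction start.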
RE007 growth inh = qHTS Assay for Inhibitors of the HIV-1 protein Vpr. S. pombe RE007 Vpr strain, BacTiter-Glo ATP luminescence, 24 h. Potency, µM (top dose mostly 92.2 µM), without a hit: at the highest dose activity change, negative = less growth, most hits filed as inhibitors. actives 0.21% (n = 360,000); active means well fitted falling curve with a large enough effect; inconclusive means small, poorly fitted or top-dose-only effect; inactive means no such curve, though single readings can be large or run the other way; further: nearly all actives have a fitted effect of over 50% in size
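Fission yeast RE007 carrying one integrated HIV-1 vpr copy, seeded at OD 0.01 in PMG+AL medium with 23 nL pinned compound. Grown 24 h at 30 degrees; viability read by BacTiter-Glo luminescence after 5 min.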
Starred values were filed as active, the others as inactive; ? = inconclusive; / = no result given; ! = repeats disagree; [ ] = remark or other dose. Only some compounds are listed: those with a hit (about 3.4% of all), similar ones and a draw of the others. Unless noted, the call rests on the fitted dose curve; in most records, active means well fitted curve in the direction sought with a large enough effect; inconclusive means small, poorly fitted or top-dose-only effect, or another doubt; inactive means no such curve, though single readings can be large; an effect the other way counts as inactive or inconclusive. Unless noted, on the % scale 0 is the no-effect control and ±100 the full control effect; potency means the concentration at half of the fitted maximal effect.

SMILES | AmpC detergent | FBPA Giardia inh | AmpC no deterg | Sm TGR block | RE007 growth inh
CCN(CC(=O)Nc1c(C(=O)OC)[nH]c2ccc(C)cc12)c1ccc2c(c1)OCO2 | -13% | ? | 9% | 50µM* | 5%
Cc1ccc(C)c(NC(=O)C(NCC(C)(C)N2CCOCC2)c2ccccc2)c1 (centres undefined) | 1% | 3% | 16% | -4% | 12%
COc1cccc(-c2nc(=S)c3c(n2Cc2ccco2)CCCC3)c1 | 3% | -4% | -23% | ? | -19%
CCCOc1ccc(C(=O)Nc2ccc(N3CCOCC3)cc2N2CCOCC2)cc1OCC | / | / | / | / | 6%
COc1cc(NC(=O)Cn2c(=O)cc(C)c3c(C)nn(-c4ccc(C)cc4)c32)cc(OC)c1 | ? | / | / | 1% | /
COc1ccc(CS(=O)(=O)/C(Cl)=C(/Cl)C(=O)Nc2ccc(OC)nc2)cc1 | -14% | -7% | -6% | 10µM* | ?
O=C1C=CC(=O)c2c(O)c(CO)c(CO)c(O)c21 | / | / | / | / | -25%
C#CCOCCOCCOCCNc1nc(N2CCN(C(=O)C([C@@H](C)CC)n3cc(C(N)Cc4ccc(O)cc4)nn3)CC2)nc(N2CCN(C(=O)[C@H](CCC(=O)O)n3cc(C(N)CO)nn3)CC2)n1 (some centres undefined) | 1% | -14% | 172% | 40µM* | 10%
Cc1cc(NC(=O)CCCS(=O)(=O)c2nc(-c3cccs3)cc(C(F)(F)F)n2)no1 | 0% | -1% | -7% | 13µM* | -8%
CC(=O)NS(=O)(=O)c1ccc(NC(=O)/C=C/c2ccco2)cc1 | -5% | 30% | -15% | 3.5µM* | 25%
O=C(NC(=S)Nc1ccc([N+](=O)[O-])cc1)c1ccco1 | / | / | / | / | 3%
COc1ccc(OC)c([C@@H]2Nc3ccc(C(=O)O)cc3[C@@H]3C=CC[C@@H]32)c1 | 10% | / | / | ? | /
O=C(CCNc1cccc(Cl)c1)c1cccs1 | 1% | 3% | -26% | 5.6µM* | ?
COc1ccc(NC(=O)CCN2CCCC(C)C2)cc1 (centres undefined) | 2% | 0% | -13% | 89µM* | -11%
CC(=C\c1ccco1)/C=C1/SC(=S)N(CC(=O)O)C1=O | 2% | -13% | -39% | 40µM* | -8%
c1cc(CNc2ccc3c(c2)OCO3)ccn1 | -5% | ? | -3% | ? | -8%
Cn1nnnc1SCC1=C(C(=O)O)N2C(=O)C(NC(=O)C3CC3c3ccccc3)C2SC1 (centres undefined) | -1% | ? | -1% | 2.5µM* | 0%
CCN(CC1CCCO1)C(=O)CCc1nnc(Cc2ccc3c(c2)OCO3)o1 (centres undefined) | 7% | 0% | 11% | 28µM* | -6%
O=C(CNC(=O)/C(=C/c1ccccc1)NC(=O)c1ccc(Br)cc1)OCc1ccccc1 | -2% | 3% | 3.5µM* | -12% | -6%
CN1CC(=O)N(CC(=O)Nc2ccc(N(C)C)cc2)c2ccccc2C1=O | 1% | ? | / | 50µM* | 17%
OCc1cccc(-c2cnc3c(Nc4cccc(OC(F)(F)C(F)F)c4)nccn23)c1 | / | / | / | / | -13%
Cn1c(=O)c2c(SCc3c(F)cccc3Cl)nc(CC(C)(C)C)nc2n(C)c1=O | -4% | -3% | 3.5µM* | 14% | 0%
O=C(CC1C(=O)NCCN1Cc1ccoc1)NCCc1ccc(Cl)cc1 (centres undefined) | -1% | -4% | 38% | ? | 9%
O=C(/C=C/c1ccco1)NC(=S)NNC(=O)c1ccco1 | -3% | ? | -28% | 40µM* | 1%
COC(=O)/C=c1/sc2nc3ccccc3n2c1=O | 45µM* | -1% | -34% | 8% | -22%
SMILES | AmpC detergent | FBPA Giardia inh | AmpC no deterg | Sm TGR block | RE007 growth inh
CC(Oc1ccc(Br)cc1)C(=O)Nc1nc(-c2ccccn2)cs1 (centres undefined) | 7% | / | 273% | 0% | ?
CN(C)c1ccc(NC(=S)NC(=O)/C=C/c2ccco2)cc1 | 4% | 6% | -22% | -16% | -9%
O=C(O)[C@]1(S(=O)(=O)c2ccccc2)C[C@@H]2ON=C(c3cccc(Br)c3)[C@@H]2C1 | ? | -3% | -29% | -30% | -6%
COc1ccccc1/C=C1\C(=O)NC(=S)N(c2ccccc2)C1=O | -2% | 3% | -26% | 8.9µM* | 6%
O=C(Nc1ccccc1F)c1ccc(Cn2cc(Cl)cn2)cc1 | -2% | 3% | -9% | 10%[57.1 µM] | -6%
O=C(c1cnccn1)N(c1ccccc1)C1(C(=O)NC2CCCCC2)CCCCC1 | -4% | 4% | 34% | -9% | -7%
CCOC(=O)Nc1ccc2c(c1)N(C(=O)CCN(CC)CC)c1ccccc1S2=O (centres undefined) | -7% | 1% | -12% | 4.5µM* | -2%
O=C(NC(Cc1ccccc1)C(=O)O)/C(=C\c1cccc([N+](=O)[O-])c1)NC(=O)c1ccco1 (centres undefined) | -3% | 5% | -32% | -21% | 1%
COc1ccc(NC(=O)CSc2nnc(-c3ccco3)c(-c3ccco3)n2)cc1OC | -3% | -10% | -12% | 5.6µM* | -3%
COc1ccc(CN2CCN(C3CCSCC3)CC2CCO)c(C)c1C (centres undefined) | 11% | 0% | 25% | 35µM* | -24%
Cc1ccc(NC(=O)Cc2sc(C)nc2-c2ccc(C)cc2)cc1 | -4% | 1% | -15% | 1% | -2%
COc1ccc2c(Sc3ccccc3)c(C(=O)NCCN(C)C)[nH]c2c1 | 30% | / | / | 40µM* | /
O=C(C1CCCN(S(=O)(=O)c2cccc3nsnc23)C1)N1CCN(c2ccccc2F)CC1 (centres undefined) | -2% | / | / | 6% | /
O=C(Nc1nc(-c2ccco2)c(-c2ccco2)s1)C1CC(=O)N(c2ccc3c(c2)OCCO3)C1 (centres undefined) | 0% | ? | -43% | 11µM* | -10%
COc1cc(NC(=O)Cn2c(SCc3ccc(F)cc3)nc3cccnc32)cc(OC)c1 | 22% | / | / | 6% | /
CCCOc1ccc(N2C(=O)CC(NCCNc3ccc([N+](=O)[O-])cn3)C2=O)cc1 (centres undefined) | 1% | -8% | 30% | 8.9µM* | ?
O=C(NC(=S)NC1CCCc2ccccc21)c1ccc(F)cc1 (centres undefined) | -11% | -11% | -49% | 18µM* | 9%
COC(=O)C1C/C(=N/NS(=O)(=O)c2ccc(C)cc2)CS1 (centres undefined) | -11% | / | -19% | 13µM* | 1%
O=C(COC(=O)c1ccccc1)NCc1ccco1 | -14% | 0% | -42% | -1%[11.4 µM] | 7%
O=C(C1=C[C@H](c2ccc(Br)cc2)C[C@H](OCCCCO)O1)N1CCOCC1 | 10% | -5% | 72% | 35µM* | -9%
CCc1nc(OCc2ccco2)c2sc3nc4c(cc3c2n1)COC(C)(C)C4 | -14% | -10% | -9% | 10µM* | -5%
O=S(=O)(Nc1ccc(O)c2ccccc12)c1cccs1 | -9% | ? | -37% | 20µM* | -9%
